Source: the supplement of paper PMC12024424
Structures can show the parent of a compound that is named as a salt.

tested on: Staphylococcus aureus Sa2 (MRSA, cystic fibrosis isolate); test: growth reduction vs untreated control (viable cell count); higher = stronger antibacterial activity; extreme values may be limits of the assay; details: 0.1 mM; 24 h
Protocol: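 Single-dose screen of the MedChem Express Drug Repurposing Library (0.1 mM, 1% DMSO) against planktonic MRSA S. aureus Sa2 (CF isolate) in TSB in 96-well plates, 37 °C aerobic, 24 h. Assays were run in triplicate and repeated twice.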

Question: Which growth reduction does the source give for `C[C@]1(O)C[C@@H](c2nc(-c3ccc4ccc(-c5ccccc5)nc4c3)c3c(N)nccn32)C1` [Linsitinib] here?
Answer: Its growth reduction is 100%.

Question: For `CCCCN(CCCC)CCC(O)c1cc2c(Cl)cc(Cl)cc2c2cc(C(F)(F)F)ccc12` (stereo not given) [Halofantrine hydrochloride], which growth reduction is on record?
Answer: Its growth reduction is 94%.

Question: For `O=C(NCC12CC3CC(CC(C3)C1)C2)c1cc(CCCNCCCO)ccc1Cl` [AZD9056 (hydrochloride)], which growth reduction is on record?
Answer: Its growth reduction is 100%.

Question: For `CCC[C@H](Oc1cc(C)c(-n2cc(C(F)(F)F)cn2)c(C)c1)c1ccc(C(=O)NCCC(=O)O)cc1`, which growth reduction is on record?
Answer: The growth reduction was 100%.

Question: `CN1C(=O)[C@@H](NC(=O)c2n[nH]c(Cc3ccccc3)n2)COc2ccccc21` was tested. Which growth reduction did it give?
Answer: The growth reduction was 90%.

Question: Which growth reduction does the source give for `CC[C@H](C)C(=O)O[C@H]1C[C@@H](C)C=C2C=C[C@H](C)[C@H](CC[C@@H]3C[C@@H](O)CC(=O)O3)[C@H]21` [Lovastatin] here?
Answer: The growth reduction was 100%.

Question: `CC(C)(C)NCC(O)COc1ccccc1C1CCCC1` (single isomer, unassigned; (+)) [(+)-Penbutolol] was tested. Which growth reduction did it give?
Answer: Its growth reduction is 94%.

Question: For `COc1cccc(OC)c1-c1cc(C(=O)NC2(C(=O)O)C3CC4CC(C3)CC2C4)nn1-c1ccnc2cc(Cl)ccc12` (stereo not given) [Meclinertant], which growth reduction is on record?
Answer: Its growth reduction is 100%.

Question: With `CC1(C)CC=C(c2nc(C3CC(C)(C)OC(C)(C)C3)ccc2NC(=O)c2nc(C#N)c[nH]2)CC1` [Edicotinib] as the compound, how does the growth reduction read?
Answer: Its growth reduction is 100%.

Question: For `C=CC(=O)Nc1cc(Nc2nccc(-c3cn(C)c4ccccc34)n2)c(OC)cc1N(C)CCN(C)C` [Osimertinib (dimesylate)], which growth reduction is on record?
Answer: Its growth reduction is 100%.

Question: With `Cc1ccc2c(=O)c3cccc(CC(=O)O)c3oc2c1C` [Vadimezan] as the compound, how does the growth reduction read?
Answer: Its growth reduction is 100%.

Question: With `O=C(O)CCCc1cc2cc(Cl)ccc2n1S(=O)(=O)c1ccc2ncsc2c1` [Lanifibranor] as the compound, how does the growth reduction read?
Answer: The growth reduction was 99%.

Question: Which growth reduction does the source give for `CCN(CC)CCNC(=O)c1c(C)[nH]c(/C=C2\C(=O)Nc3ccc(-c4csc(-c5ccccc5)n4)cc32)c1C` [Amcasertib] here?
Answer: Its growth reduction is 100%.

Question: `COC1=C(OC)C(=O)C(CCCCCCCCCC[P+](c2ccccc2)(c2ccccc2)c2ccccc2)=C(C)C1=O` [Mitoquinone (mesylate)] was tested. Which growth reduction did it give?
Answer: Its growth reduction is 100%.

Question: `NC(N)=NC(=O)c1nc(Cl)c(N2CCCCCC2)nc1N` [5-(N,N-Hexamethylene)-amiloride] was tested. Which growth reduction did it give?
Answer: Its growth reduction is 100%.

Question: How did the growth reduction turn out when `Cn1cc(-c2ccncc2)c(-c2ccc(OCc3ccc4ccccc4n3)cc2)n1` [Mardepodect (hydrochloride)] was run?
Answer: Its growth reduction is 97%.

Question: For `COc1cc2c(cc1Cc1cccc(Cl)c1F)c(=O)c(C(=O)O)cn2[C@H](CO)C(C)C` [Elvitegravir], which growth reduction is on record?
Answer: The growth reduction was 100%.

Question: For `Clc1ccc(C(Cn2ccnc2)OCc2c(Cl)cccc2Cl)c(Cl)c1` (stereo not given) [Isoconazole (nitrate)], which growth reduction is on record?
Answer: The growth reduction was 100%.

Question: With `NC(=O)c1cccc2cn(-c3ccc([C@@H]4CCCNC4)cc3)nc12` [Niraparib (tosylate)] as the compound, how does the growth reduction read?
Answer: The growth reduction was 99%.

Question: For `CC(OC(=O)c1ccc(Cc2c(O)c3ccccc3oc2=O)cc1)(C(F)(F)F)C(F)(F)F` [Tecarfarin], which growth reduction is on record?
Answer: The growth reduction was 100%.

Question: With `Clc1ccc(C(c2ccccc2Cl)C(Cl)Cl)cc1` (stereo not given) [Mitotane] as the compound, how does the growth reduction read?
Answer: The growth reduction was 100%.

Question: `Clc1ccc(CO/N=C(\Cn2ccnc2)c2ccc(Cl)cc2Cl)c(Cl)c1` [Oxiconazole nitrate] was tested. Which growth reduction did it give?
Answer: Its growth reduction is 100%.

Question: `C[C@H]1Cc2c([nH]c3cc(Cl)c(F)cc23)[C@@]2(N1)C(=O)Nc1ccc(Cl)cc12` [Cipargamin] was tested. Which growth reduction did it give?
Answer: The growth reduction was 100%.

Question: `CC(C)(C(=O)NCC(F)(F)C(F)(F)F)C(=O)N[C@@H]1C(=O)Nc2ccccc2-c2ccccc21` was tested. Which growth reduction did it give?
Answer: Its growth reduction is 90%.

Question: Which growth reduction does the source give for `CN(Cc1cnc2nc(N)nc(N)c2n1)c1ccc(C(=O)N[C@@H](CCC(=O)O)C(=O)O)cc1` [Methotrexate] here?
Answer: Its growth reduction is 95%.

Question: `Cc1cc(Nc2ncnc3ccc(NC4=NC(C)(C)CO4)cc23)ccc1Oc1ccn2ncnc2c1` [Tucatinib] was tested. Which growth reduction did it give?
Answer: The growth reduction was 92%.

Question: How did the growth reduction turn out when `N[C@@H]1CC[C@@H](c2ccc(Cl)c(Cl)c2)c2ccccc21` [Dasotraline (hydrochloride)] was run?
Answer: Its growth reduction is 100%.

Question: For `CCCCCCCCOc1ccccc1C(=O)Nc1ccc(C(=O)OCC[N+](C)(CC)CC)cc1` [Otilonium (bromide)], which growth reduction is on record?
Answer: The growth reduction was 100%.

Question: For `Cc1cc(O[C@@H](CCC(F)(F)F)c2ccc(C(=O)NCCC(=O)O)cc2)cc(C)c1-c1ccc(C(C)(C)C)cc1` [Adomeglivant], which growth reduction is on record?
Answer: The growth reduction was 100%.

Question: `CC(C)c1c(C(=O)Nc2ccccc2)c(-c2ccccc2)c(-c2ccc(F)cc2)n1CC[C@@H](O)C[C@@H](O)CC(=O)O` [Atorvastatin (hemicalcium salt)] was tested. Which growth reduction did it give?
Answer: Its growth reduction is 98%.

Question: For `NC(=O)N1CCC(CC(=O)N2CCC([C@H]3c4ncc(Br)cc4CCc4cc(Cl)cc(Br)c43)CC2)CC1` [Lonafarnib], which growth reduction is on record?
Answer: Its growth reduction is 96%.

Question: For `CCOC(=O)C1=C(C)NC(C)=C(C(=O)OC)C1c1cccc(Cl)c1Cl` (stereo not given) [Felodipine], which growth reduction is on record?
Answer: Its growth reduction is 100%.

Question: With `C#C[C@]1(O)CC[C@H]2[C@@H]3CCc4cc(OC)ccc4[C@H]3CC[C@@]21C` [Mestranol] as the compound, how does the growth reduction read?
Answer: The growth reduction was 93%.

Question: How did the growth reduction turn out when `O=C(NC1CCN(CCCCC2(C(=O)NCC(F)(F)F)c3ccccc3-c3ccccc32)CC1)c1ccccc1-c1ccc(C(F)(F)F)cc1` [Lomitapide] was run?
Answer: The growth reduction was 100%.

Question: `COc1cc(/C=C/c2ccc(O)cc2)cc(OC)c1` [Pterostilbene] was tested. Which growth reduction did it give?
Answer: The growth reduction was 100%.

Question: How did the growth reduction turn out when `C=CC(=O)Nc1cc(Nc2nccc(-c3cn(C4CC4)c4ccccc34)n2)c(OC)cc1N(C)CCN(C)C` [Almonertinib] was run?
Answer: Its growth reduction is 100%.

Question: Which growth reduction does the source give for `CCCCCc1ccc(C=CC(=O)Nc2ccccc2C(=O)O)cc1` [N-(p-amylcinnamoyl) Anthranilic Acid] here?
Answer: The growth reduction was 100%.

Question: For `OCc1cc([C@@H](O)CNCCCCCCOCCOCc2c(Cl)cccc2Cl)ccc1O` [Vilanterol], which growth reduction is on record?
Answer: The growth reduction was 100%.

Question: `CN1CCCC(CC2c3ccccc3Sc3ccccc32)C1` (stereo not given) [Metixene hydrochloride hydrate] was tested. Which growth reduction did it give?
Answer: Its growth reduction is 100%.

Question: `O=c1[nH]cnc2c1cnn2[C@@H]1O[C@H](CO)[C@@H](O)[C@H]1O` [Allopurinol riboside] was tested. Which growth reduction did it give?
Answer: The growth reduction was 100%.
